Measurements as given in PubChem BioAssay.

Experiments:
[1] = inhibitors of PAF-induced NFkB signaling in CF airway cells, dose response, cell-based, uHTS hits, panel, cytotoxicity readout (AID 624344); details: CF bronchial epithelial cells, PAF-induced NFkB reporter inhibition, with PAF, run 1; at 79 µM (top of the series) unless noted
[2] = as above; details: CF bronchial epithelial cells, PAF-induced NFkB reporter inhibition, with PAF, run 2; at 79 µM (top of the series) unless noted

| SMILES | inhibition [1] | inhibition [2] |
| --- | --- | --- |
| COc1cccc(C(=O)N2C(C(C)C)COc3cc(Br)ccc3S2(=O)=O)c1 (stereo not given) | 118% | 101% |
| O=c1[nH]c(C2CCN(S(=O)(=O)c3ccc4c(c3)OCCO4)CC2)nc2c1nnn2Cc1c(F)cccc1Cl | 93% | 101% |
| CCC(CO)Oc1cc(NCc2ccc(Cl)cc2Cl)c2ncn(C(C)C)c2c1 (stereo not given) | 105% | 109% |
| Cc1ccc(N=Cc2cc3c(cc2O)OC(N)=C(C#N)C3c2ccccc2)cc1 (stereo not given) | 79.8% | 60.7% |
| O=C1NC(c2cccc3ccccc23)Nc2ccc(Cl)cc21 (stereo not given) | 61.5% | 99.9% |
| CCOC(=O)[C@@H]1[C@H]2COc3ccc(Br)cc3[C@H]2N2C(=O)N(c3ccc(C)cc3)C(=O)[C@]12C | 14.6% | 35.9% |
| CS(=O)(=O)Nc1ccc(-c2cnc3cccnn23)cc1 | 95.8% | 102% |
| Cc1nc(N2CCC(C(N)=O)CC2)c2c(-c3cccs3)csc2n1 | 97.5% | 93.8% |
| CC(C)c1ccccc1NC(=O)COC(=O)c1c2c(nc3ccccc13)CCN(Cc1ccccc1)C2 | 76.4% | 90.6% |
| Cc1ccc(CNc2ncnc3ccc(-c4ccoc4C)cc23)o1 | 103% | 89.6% |
| O=S(=O)(c1cccc2cnccc12)N1CCCNCC1 | 116% | 105% |
| Cc1c(C(=O)OCC(C)C)[nH]c2c1C(=O)CC(c1ccco1)C2 (stereo not given) | 97.4% | 61.5% |
| C=CCn1c(Oc2ccccc2F)nc2c1c(=O)n(C)c(=O)n2C | 95.6% | 93.3% |
| Fc1cccc(Cl)c1/C=N/Nc1c(Cl)cncc1Cl | 101% | 104% |
| Cc1ccc(NS(=O)(=O)c2ccc(-c3cnc(C4CC4)o3)cc2)c(C)c1 | 104% | 111% |
| Cc1ccc(S(=O)(=O)Nc2cccc3cccnc23)c([N+](=O)[O-])c1 | 101% [at 39.5 µM] | 94.2% [at 39.5 µM] |
| CC(=O)Nc1nc(C)c(-c2csc(Nc3cccc(C(C)=O)c3)n2)s1 | 105% | 101% |
| C/C=C/COC(=O)c1[nH]c2c(c1C)C(=O)CC(c1ccco1)C2 (stereo not given) | 106% | 92.9% |
| CC(=O)Nc1ccc(-c2ccnc3c2CC(C(=O)NCc2ccccc2)O3)cc1 (stereo not given) | -53.5% | -72.7% |
| COCc1cc(S(=O)c2ccc(Cl)cc2)nc(C)n1 (stereo not given) | 103% | 105% |
| CS(=O)(=O)c1ccc2nc(NC(=O)Nc3cccc(Cl)c3)sc2c1 | 79.3% | 83.9% |
| NC(=O)c1sc2nccc(Nc3ccccc3)c2c1N | 117% | 103% |

| SMILES | inhibition [1] | inhibition [2] |
| --- | --- | --- |
| CC1Cc2ccccc2N1c1ncnc2nc[nH]c12 (stereo not given) | 114% | 106% |
| CCOC(=O)N1CCC(NC(=O)c2ccc3c(c2)N=C(C)c2c(C)ccc(C)c2S3)CC1 | 92.2% | 115% |
| O=C(NCCCSc1ccccc1)c1cc(Br)ccc1O | 110% | 103% |
| CN(CCC#N)C(=O)COC(=O)c1ccccc1C(=O)c1ccc(Cl)c([N+](=O)[O-])c1 | 96.7% | 105% |
| Cc1ccc(Nc2nc3nonc3[nH]c2=O)cc1Cl | 118% | 104% |
| COc1ccc(COC(=O)C2=C(C)NC(=O)NC2c2ccc(OC)cc2)cc1 (stereo not given) | 76.8% | 78% |
| CN(C)CCCN(C(=O)CCS(=O)(=O)c1ccccc1)c1nc2cc3c(cc2s1)OCO3 | 88.7% | 73% |
| O=C(/C=C/c1cccs1)Nc1cccc(NC(=O)/C=C/c2cccs2)n1 | 97.2% | 96.4% |
| CC(C)(C)C(=O)/C(=C/c1ccncc1)n1cncn1 | 98.3% | 102% |
| Cc1cccc(N2CCN(C(=O)c3[nH]c(C(F)(F)F)nc3-c3ccccc3)CC2)c1C | 91.2% | 103% |
| O=C1CC(=O)OC(c2ccc([N+](=O)[O-])cc2)O1 | 101% | 94.3% |
| COc1ccc2c(c1)c(C(C)=O)c(C)n2-c1ccc(C(C)=O)cc1 | 89.8% | 101% |
| CC(=O)Nc1ccc(NC(=O)COC(=O)c2c3c(nc4ccccc24)CCN(Cc2ccccc2)C3)cc1 | 92.5% | 89.8% |
| CCN1CCN(Cc2ccc(NC(=O)c3ccc(C)c(NC(=O)c4ccc5n[nH]nc5c4)c3)cc2C(F)(F)F)CC1 | 101% | 111% |
| C=C1C(=O)C23C(O)C1CCC2C12COC3(O)C(O)C1C(C)(C)CCC2O (stereo not given) | 87.7% | 76.9% |
| Cc1ccc(NC(=O)c2ccccc2NS(=O)(=O)c2ccc(Cl)s2)cc1S(=O)(=O)N1CCOCC1 | 111% | 95.3% |
| Cc1ccc(CCC(=O)Nc2ncc(Cc3cccc(Cl)c3Cl)s2)o1 | 101% | 112% |
| COc1ccc(-c2cc(NC=O)c3ncc(-c4cc(OC)c(OC)c(OC)c4)n3c2)cc1 | 50.1% | 53.5% |
| C[C@@H]1CN([C@H](C)CO)C(=O)c2cc(NC(=O)Nc3ccc(C(F)(F)F)cc3)ccc2O[C@H]1CN(C)S(=O)(=O)c1ccc(Cl)cc1 | 86.7% | 92.7% |
| COC(=O)c1c(C)n(-c2ccc(OC)cc2)c2ccc(O)cc12 | 103% | 94.9% |
| O=C(NCc1nc(-c2ccc(C(F)(F)F)cc2)no1)Nc1cc(Cl)cc(Cl)c1 | 97.9% | 114% |
| CN(C)C=Nc1c(C(=O)c2ccccc2)sc2nccc(N(C)C)c12 | 100% | 105% |

| SMILES | inhibition [1] | inhibition [2] |
| --- | --- | --- |
| Cn1c(Sc2ccc(Br)cc2)c(C=O)c2ccccc21 | 108% | 112% |
| COc1cccc(-c2ccc3ncnc(NCc4cccc(C)c4)c3c2)c1 | 118% | 104% |
| O=S1(=O)CC=C(CSC(=S)NC2CCS(=O)(=O)C2)C1 (stereo not given) | 100% | 110% |
| O=C(Oc1ccc(F)cc1C(=O)/C=C/c1cccs1)c1cccc([N+](=O)[O-])c1 | 49.3% | 40.3% |
| O=C(CCC1COc2ccccc2O1)Nc1ccc(Cl)cn1 (stereo not given) | 104% | 112% |
| COc1ccc(OC)c(Nc2ncnc3ccc(Br)cc23)c1 | 98.3% | 97.5% |
| CC(C)(C)OC(=O)NCC(=O)Oc1cc2oc(=O)cc(-c3ccccc3)c2cc1Cl | 117% | 104% |
| Cc1ccc(C)c(S(=O)(=O)N(C(=O)c2ccncc2)c2ccc(OC(=O)c3ccncc3)cc2)c1 | 104% | 118% |
| O=C(NCCc1ccc(F)cc1)c1coc(=O)c(Br)c1 | 82% | 83.4% |
| Cc1nc([N+](=O)[O-])c(Sc2nc3ccccc3n2C)n1Cc1ccccc1 | 101% | 115% |
| C=CCOc1c(OC)cc(/C=N/Nc2cccc(C(=O)O)c2)c(Br)c1Br | 103% | 105% |
| COc1ccc2cc3c(N)nn(C(=O)c4ccc(F)cc4)c3nc2c1 | 90% | 96.1% |
| O=C1NCCc2c1[nH]c1c(Cl)ccc(Cl)c21 | 101% | 113% |
| C=C(C)[C@@H]1CC[C@]2(C(=O)O)CC[C@]3(C)[C@H](CC[C@@H]4[C@@]5(C)CC[C@H](O)C(C)(C)[C@@H]5CC[C@]43C)[C@@H]12 | 47.9% | 57.6% [at 19.8 µM] |
| C=CCN1c2ccccc2Sc2cnccc21 | 105% | 116% |
| C=C1C(=O)OC2CC1C(O)CC(C)=CCCC(C)=CC(O)CC2C (stereo not given) | 103% | 110% |
| COc1cc(C(=O)c2cc3c(cc2C)OCO3)cc(OC)c1OC | 48.2% | 51.8% |
| Cc1ccccc1C(=O)N1CCN(c2ccc(NC(=O)c3cccc(OC(C)C)c3)cc2)CC1 | 89.1% | 86.4% |
| O=C(N/N=C/c1ccccc1Cl)c1[nH]c2ccc(Br)cc2c1-c1ccccc1 | 105% | 109% |
| COc1ccc(C(=O)N[C@H](C(=O)Nc2nc3ccccc3[nH]2)C(C)C)cc1 | 99.8% | 102% |
| O=C(c1nnsc1S(=O)c1ccc(Cl)cc1)N1CCOCC1 (stereo not given) | 95.6% | 110% [at 19.8 µM] |
| C=CCn1cnc2c(c1=O)c1nc3ccccc3nc1n2/N=C/c1cc(OC)c(OC)c(OC)c1 | 109% | 102% |

| SMILES | inhibition [1] | inhibition [2] |
| --- | --- | --- |
| O=C(Nc1ccccc1N1CCOCC1)c1cc(-c2ccco2)nc2ccccc12 | 102% | 95.6% |
| CCOc1ccc(CCN2C(=S)N([C@@H](CC(C)C)CN3CCCC3CN3C(=S)NC[C@@H]3CC(C)C)C[C@@H]2Cc2ccc(O)cc2)cc1 (stereo not given in full) | 76.2% | 93.9% |
| Cc1ccc(-n2nnnc2Sc2ccc(S(=O)(=O)NCCN(C)C)cc2[N+](=O)[O-])cc1 | 104% | 114% |
| CCn1c2ccccc2c2cc(/C=N/O)ccc21 | 114% | 105% |
| C[C@@H]1CN([C@H](C)CO)C(=O)c2cc(NC(=O)Nc3ccc(C(F)(F)F)cc3)ccc2O[C@H]1CN(C)S(=O)(=O)c1ccccc1 | 92% | 110% |
| O=C(c1ccccc1)C1OC1C(=O)c1ccccc1 (stereo not given) | 101% | 109% |
| O=C(NCCN1CCN(c2ccccc2)CC1)c1cccc(Br)c1 | 113% | 73.9% |
| CCC1(O)C(=O)OCc2c1cc1n(c2=O)Cc2cc3cc(O)ccc3nc2-1 (stereo not given) | 106% | 88.8% |
| CCCc1nnc(NC(=O)c2nc(S(=O)(=O)Cc3ccc(C)cc3)ncc2Cl)s1 | 89% | 86.5% |
| COc1ccc(S(=O)(=O)N2c3ccc(F)cc3CCC2C)cc1 (stereo not given) | 98.8% | 71.7% |
| O=C(Nc1ccc(N2CCN(C(=O)c3ccccc3F)CC2)cc1)c1cncc(Br)c1 | 112% | 99.6% |
| COc1ccccc1-c1cc(NC=O)c2ncc(-c3ccc(F)cc3)n2c1 | 97.7% [at 39.5 µM] | 75.8% [at 39.5 µM] |
| CCCCNc1c(-c2cccc(-c3ccc(OC)cc3)c2)nc2ccc(C)cn12 | 98.7% | 107% |
| Cc1ccc(C(=O)Nc2cccc(C(F)(F)F)c2)cc1NC(=O)c1cnnc2ccccc12 | 105% | 88.8% |
| CCc1cc2c(Sc3nc4ccccc4s3)ncnc2s1 | 114% | 98.3% |
| Cn1c(N2CCN(C(c3ccccc3)c3ccccc3)CC2)nc2c1c(=O)[nH]c(=O)n2C | 108% | 104% |
| O=C(NCc1ccccc1)C1=C[C@H](c2csc3ccccc23)C[C@H](OCc2ccc(CO)cc2)O1 | 72% | 52.1% |
| COc1ccc(-c2cc(=O)oc3c(C)c(O)ccc23)cc1 | 94.8% | 101% |
| CC(=C/c1ccccc1)/C=N/n1c(-c2ccncc2)n[nH]c1=S | 110% | 103% |
